The source of these data is PubChem BioAssay.

A number with no mark means an inactive call. For some of these results: Measured potencies and affinities stand elsewhere. Active and inactive are the calls of the source. Unless noted, the rule behind the calls is not given here.

Assay [1] can be described thus: antimalarial activity against Dd2 strain (AID 2302;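 active = growth inhibition above 50% at the single 2 µM test dose, taken to imply half-maximal potency below 2 µM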;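 note: 0% = DMSO untreated growth and 100% = chloroquine plus artemisinin killed control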). The conditions noted are these: P. falciparum Dd2 in RBCs, LDH growth readout, 72 h; at 2 µM; hits give high values.
Assay [2] can be described thus: HepG2 cytotoxicity, primary screen, cytotoxicity control for P. falciparum antimalarial project, cell-based, ATP luminescence (AID 2303;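 active = inhibition above 50%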;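 note: 0% = DMSO wells and 100% = digitonin-killed cells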). The conditions noted are these: HepG2 viability, 24-48 h, at 10 µM, hits give high values.
For assay [3], the target named is L-lactate dehydrogenase (Plasmodium falciparum (isolate CDC / Honduras)) (UniProt Q27743). Put plainly: PfLDH activity inhibition – cell lysate, 3D7 strain, counter-screen for P. falciparum growth inhibition project (AID 2304).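 Note: 0% = vehicle and 100% = reference inhibitor.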 The conditions noted are these: P. falciparum 3D7 crude extract, LDH APAD/NBT absorbance; at 2 µM; hits give high values. On the technique in general: The purpose of a counterscreen is to sort out artefacts and off-target activity.
Chain of L-lactate dehydrogenase (Plasmodium falciparum (isolate CDC / Honduras)) (Q27743 whole entry, looked up): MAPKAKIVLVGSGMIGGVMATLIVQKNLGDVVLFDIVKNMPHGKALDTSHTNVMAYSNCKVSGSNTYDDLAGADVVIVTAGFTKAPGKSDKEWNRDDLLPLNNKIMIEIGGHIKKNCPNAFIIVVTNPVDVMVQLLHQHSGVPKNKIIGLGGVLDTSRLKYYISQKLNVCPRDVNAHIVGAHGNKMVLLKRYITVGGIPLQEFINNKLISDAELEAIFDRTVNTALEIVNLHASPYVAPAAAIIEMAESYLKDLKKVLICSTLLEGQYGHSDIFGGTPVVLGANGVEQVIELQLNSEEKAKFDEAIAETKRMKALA

Assay [4] in a line: inhibition of 3D7 malaria parasite growth – strain 3D7 (AID 2306).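 Note: 0% = DMSO wells and 100% = chloroquine plus artemisinin control wells.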 The conditions noted are these: P. falciparum 3D7 erythrocytic growth, LDH absorbance, 72 h; at 2 µM; hits give high values.
The target in assay [5] is Calcium-dependent protein kinase 1 (Plasmodium falciparum (isolate 3D7)) (UniProt P62344). Put plainly: PfCDPK1 kinase inhibitors, biochemical, TCAMS library (AID 1159585; cut-off not given, nearly all actives have IC50 up to about 0.98 µM;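 note: inhibitors leave more ATP so luminescence rises with inhibition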). The conditions noted are these: recombinant PfCDPK1, Kinase-Glo ATP depletion luminescence. (In general: In Kinase-Glo more light means more ATP remaining.)
Chain of Calcium-dependent protein kinase 1 (Plasmodium falciparum (isolate 3D7)) (P62344 whole entry, looked up): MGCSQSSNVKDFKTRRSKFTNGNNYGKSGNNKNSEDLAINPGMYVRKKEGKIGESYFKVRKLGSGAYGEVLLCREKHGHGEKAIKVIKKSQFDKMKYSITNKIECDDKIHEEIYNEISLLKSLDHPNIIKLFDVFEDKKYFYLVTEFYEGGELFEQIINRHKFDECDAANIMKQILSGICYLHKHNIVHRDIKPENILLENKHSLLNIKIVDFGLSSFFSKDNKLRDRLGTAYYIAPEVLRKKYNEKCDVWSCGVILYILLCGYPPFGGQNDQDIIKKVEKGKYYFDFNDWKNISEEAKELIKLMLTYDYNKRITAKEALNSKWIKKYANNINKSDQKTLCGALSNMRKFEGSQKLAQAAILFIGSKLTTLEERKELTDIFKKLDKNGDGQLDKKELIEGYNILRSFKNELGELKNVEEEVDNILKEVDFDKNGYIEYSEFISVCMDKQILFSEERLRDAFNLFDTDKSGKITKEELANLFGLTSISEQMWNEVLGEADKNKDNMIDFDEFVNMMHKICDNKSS
Assay [6] addresses Plasmodium falciparum protein kinase 6 (PK6, PF3D7_1337100) (UniProt Q8IDW1). Put plainly: PfPK6 kinase inhibitors, biochemical, TCAMS library (AID 1159586). The conditions noted are these: recombinant PfPK6, Kinase-Glo ATP depletion luminescence.
For assay [7], the target named is Protein kinase 7 (PK7), Plasmodium falciparum 3D7 (PF3D7_0213400) (UniProt Q7YTF7). Put plainly: inhibition of Plasmodium PK7 catalytic activity – biochemical, TCAMS antimalarial set, Kinase-Glo luminescence (AID 1159587). The conditions noted are these: recombinant PfPK7, Kinase-Glo ATP depletion luminescence.
Chain of Protein kinase 7 (PK7), Plasmodium falciparum 3D7 (PF3D7_0213400) (Q7YTF7 1-343): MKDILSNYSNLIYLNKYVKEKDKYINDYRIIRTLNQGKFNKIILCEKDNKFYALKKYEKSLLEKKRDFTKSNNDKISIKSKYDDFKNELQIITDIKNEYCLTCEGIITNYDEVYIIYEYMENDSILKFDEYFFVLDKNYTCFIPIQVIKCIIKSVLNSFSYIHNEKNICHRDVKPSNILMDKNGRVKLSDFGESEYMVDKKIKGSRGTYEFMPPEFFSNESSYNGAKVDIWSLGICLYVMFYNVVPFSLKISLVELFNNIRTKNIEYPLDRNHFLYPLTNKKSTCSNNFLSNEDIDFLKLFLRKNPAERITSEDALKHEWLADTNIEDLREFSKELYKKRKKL
Assay [8] concerns the target Calcium-dependent protein kinase 4 (Plasmodium falciparum (isolate 3D7)) (UniProt Q8IBS5). Description: PfCDPK4 kinase inhibitors, biochemical, TCAMS library (AID 1159588; cut-off not given, nearly all actives have IC50 up to about 0.91 µM). The conditions noted are these: recombinant PfCDPK4, Kinase-Glo ATP depletion luminescence.

Chain of Plasmodium falciparum protein kinase 6 (PK6, PF3D7_1337100) (Q8IDW1 1-305): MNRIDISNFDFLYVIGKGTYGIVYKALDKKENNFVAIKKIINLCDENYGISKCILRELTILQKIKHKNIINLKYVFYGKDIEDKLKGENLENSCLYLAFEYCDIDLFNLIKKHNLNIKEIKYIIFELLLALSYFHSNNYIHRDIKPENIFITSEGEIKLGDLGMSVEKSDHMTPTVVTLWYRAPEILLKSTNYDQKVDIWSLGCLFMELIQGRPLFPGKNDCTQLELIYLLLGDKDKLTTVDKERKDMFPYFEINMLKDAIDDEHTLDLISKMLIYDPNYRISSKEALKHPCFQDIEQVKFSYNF
Chain of Calcium-dependent protein kinase 4 (Plasmodium falciparum (isolate 3D7)) (Q8IBS5 whole entry, looked up): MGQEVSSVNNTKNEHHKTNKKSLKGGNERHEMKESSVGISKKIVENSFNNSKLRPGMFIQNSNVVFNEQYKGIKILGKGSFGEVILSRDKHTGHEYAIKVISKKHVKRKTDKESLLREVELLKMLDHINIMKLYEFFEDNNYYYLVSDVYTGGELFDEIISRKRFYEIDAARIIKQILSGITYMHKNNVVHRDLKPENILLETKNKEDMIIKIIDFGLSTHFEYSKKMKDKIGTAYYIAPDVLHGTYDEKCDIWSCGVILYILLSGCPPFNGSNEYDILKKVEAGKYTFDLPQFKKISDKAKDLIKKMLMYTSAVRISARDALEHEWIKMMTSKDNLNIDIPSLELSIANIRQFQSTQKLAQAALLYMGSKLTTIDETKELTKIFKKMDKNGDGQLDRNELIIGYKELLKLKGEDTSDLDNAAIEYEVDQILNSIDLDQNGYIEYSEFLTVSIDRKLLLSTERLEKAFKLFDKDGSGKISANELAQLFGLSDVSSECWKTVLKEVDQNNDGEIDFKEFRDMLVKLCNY

`Cc1nc2ccc3ccc(CNc4ccc(C#N)cc4)cc3c2c(=O)[nH]1`: the growth inhibition was 56% (active) in assay [1] and 84% (active) in assay [4]. The figures for the inhibition in assay [2] and in assay [3] were 55% (active) and 8%, respectively. In addition, the outcome in assay [5], in assay [6], in assay [7] and in assay [8] was inactive.

For `CCC(=O)N[C@@H]1CN[C@@H](C#Cc2cc3c(Nc4ccc(OCc5cccc(F)c5)c(Cl)c4)ncnc3s2)C1`, the growth inhibition in assay [1] is -5%; in assay [4], 82% (active). Besides, the results for the inhibition in assay [2] and in assay [3] were 46% and -3%, respectively. Further, the result in assay [5], in assay [6], in assay [7] and in assay [8] was inactive.

For the compound `CN1CCN(c2cccc(-c3nnc(-c4ccc(OCC(=O)NCc5cccc(C(F)(F)F)c5)c([N+](=O)[O-])c4)o3)c2)CC1`, the growth inhibition in assay [1] was 72% (active); in assay [4], 90% (active). Further, the inhibition is 25% in assay [2] and 2% in assay [3]. The outcome in assay [5], in assay [6], in assay [7] and in assay [8] was inactive.

Turning to `CN(Cc1c(Cl)cnn1C)S(=O)(=O)c1ccc2ccccc2c1`, the figures for the growth inhibition in assay [1] and in assay [4] were 36% and 94% (active), respectively. The values for the inhibition in assay [2] and in assay [3] were 7% and -2%, respectively. Moreover, the result in assay [5], in assay [6], in assay [7] and in assay [8] was inactive.

In the case of `CN(CC(=O)Nc1ccc(F)cc1)C(=O)c1ccc(-c2ccc(F)cc2)o1`, the growth inhibition is 84% (active) in assay [1] and 89% (active) in assay [4]. Moreover, the inhibition in assay [2] is 3%; in assay [3], -2%. The result in assay [5], in assay [6], in assay [7] and in assay [8] was inactive.

For the compound `CN1CCC(N(Cc2ccc(-c3ccc(C(F)(F)F)cc3)nc2)C(=O)Cn2c(CCc3cccc(F)c3F)cc(=O)c3ccccc32)CC1`, the growth inhibition in assay [1] is 85% (active); in assay [4] it was 91% (active). Also, the inhibition was 60% (active) in assay [2] and 3% in assay [3]. Moreover, the outcome in assay [5], in assay [6], in assay [7] and in assay [8] was inactive.

For `CC(C)CNC(=O)c1ccnc(-c2ccc(CNC3Cc4ccccc4C3)cc2)c1`, the growth inhibition in assay [1] is 29%; in assay [4] it was 99% (active). For the same compound, the results for the inhibition in assay [2] and in assay [3] were 25% and -5%, respectively. Further, the outcome in assay [5], in assay [6], in assay [7] and in assay [8] was inactive.

`COc1cc(NC(=O)C(c2ccc(Cl)cc2)C(C)C)cc(OC)c1OC` (stereo not given): the figures for the growth inhibition in assay [1] and in assay [4] were 100% (active) and 101% (active), respectively. The inhibition in assay [2] was 10%; in assay [3], -1%. Also, the result in assay [5], in assay [6], in assay [7] and in assay [8] was inactive.

`Fc1cccc(Nc2nc(NCc3ccc(Cl)c(Cl)c3)nc(Nc3cccc(F)c3)n2)c1`: the growth inhibition in assay [1] was 7%; in assay [4], 99% (active). The results for the inhibition in assay [2] and in assay [3] were -5% and 3%, respectively. Also, the result in assay [5], in assay [6], in assay [7] and in assay [8] was inactive.

As for `COc1c(C=NNc2nc(Nc3ccccc3)nc(Nc3ccccc3)n2)ccc(Br)c1O`, the growth inhibition in assay [1] was 37%; in assay [4], 98% (active). The inhibition in assay [2] is 63% (active); in assay [3], 5%. In addition, the outcome in assay [5], in assay [6], in assay [7] and in assay [8] was inactive.

For the compound `Cc1cccc2[nH]c(-c3cccc(-c4ccc(NC(=O)C(C)(C)c5ccccn5)cc4)c3)nc12`, the growth inhibition in assay [1] was 4%; in assay [4] it was 97% (active). Further, the inhibition in assay [2] was -3%; in assay [3], -1%. Moreover, the outcome in assay [5], in assay [6], in assay [7] and in assay [8] was inactive.

As to `O=C(Nc1cc(Cl)ccc1Cl)N[C@H]1CCN(CCCCCNC(=O)[C@@H]2C[C@H]2c2ccc(Cl)c(Cl)c2)C1`, the values for the growth inhibition in assay [1] and in assay [4] were 1% and 97% (active), respectively. Also, the inhibition in assay [2] is 49%; in assay [3], 0%. Besides, the outcome in assay [5], in assay [6], in assay [7] and in assay [8] was inactive.

For the compound `Cc1cc(NN=Cc2ccc(Cl)cc2)c2cccc(C)c2n1`, the growth inhibition in assay [1] is 47%; in assay [4], 103% (active). In addition, the values for the inhibition in assay [2] and in assay [3] were -1% and 2%, respectively. Moreover, the result in assay [5], in assay [6], in assay [7] and in assay [8] was inactive.

For the compound `CC(C)n1c(CC2CCN(CC3CCN(C(=O)/C=C/c4ccc(Cl)c(Cl)c4)CC3)CC2)nc2ccccc21`, the growth inhibition is 23% in assay [1] and 101% (active) in assay [4]. The figures for the inhibition in assay [2] and in assay [3] were 19% and -3%, respectively. The outcome in assay [5], in assay [6], in assay [7] and in assay [8] was inactive.

For `Cc1noc(C)c1-c1ccc2c(Nc3ccccc3C(C)(C)C)c(C(=O)NCc3ccc4c(c3)OCO4)cnc2c1`, the figures for the growth inhibition in assay [1] and in assay [4] were 88% (active) and 96% (active), respectively. For the same compound, the values for the inhibition in assay [2] and in assay [3] were 37% and -3%, respectively. In addition, the result in assay [5], in assay [6], in assay [7] and in assay [8] was inactive.

As for `COc1ccc(-c2cccc(NC(=O)c3cccs3)c2)cc1CN1CCCN(C)CC1`, the growth inhibition is 30% in assay [1] and 100% (active) in assay [4]. The inhibition in assay [2] was 17%; in assay [3], 9%. The result in assay [5], in assay [6], in assay [7] and in assay [8] was inactive.

Consider `Cc1cccc2[nH]c(-c3ccc(-c4ccc(CN5CCCC(O)C5)cc4)cc3)nc12` (stereo not given), for which the results for the growth inhibition in assay [1] and in assay [4] were 54% (active) and 100% (active), respectively. The inhibition in assay [2] was 41%; in assay [3], 6%. Further, the outcome in assay [5], in assay [6], in assay [7] and in assay [8] was inactive.

As to `COc1cc(NC(=O)c2c(-c3c(F)cccc3Cl)noc2C)c(OC)cc1Cl`, the growth inhibition was 17% in assay [1] and 89% (active) in assay [4]. Further, the inhibition in assay [2] was -12%; in assay [3] it was 5%. Moreover, the result in assay [5], in assay [6], in assay [7] and in assay [8] was inactive.

As to `O=C(NC1CCC(N2CCN(c3cccc4[nH]ccc34)CC2)CC1)c1cc2cccnc2[nH]1` (stereo not given), the figures for the growth inhibition in assay [1] and in assay [4] were 85% (active) and 99% (active), respectively. In addition, the values for the inhibition in assay [2] and in assay [3] were 9% and -2%, respectively. In addition, the outcome in assay [5], in assay [6], in assay [7] and in assay [8] was inactive.

`CC(C)C[C@H]1c2[nH]c3ccc(Cl)cc3c2CCN1C(=O)CCc1ccccc1`: the growth inhibition was 81% (active) in assay [1] and 95% (active) in assay [4]. Further, the inhibition in assay [2] was -2%; in assay [3], 6%. Besides, the outcome in assay [5], in assay [6], in assay [7] and in assay [8] was inactive.

One may read the inhibition as the drop in the measured response relative to a control, in per cent.
